An excerpt weighted towards active compounds, which were near 1.2% of everything screened.
E coli Lon inh = E. coli protease La inhibition | inhibition, % at 7.94 µM | P0A9M0 | AID 602123 | purified E. coli Lon protease, fluorescence polarization | 360,000 compounds, 0.42% hits; in the data active means inhibition above about 13%, passing the limit was not always enough
LANA DNA inh = KSHV C-LANA DNA binding inhibition. 340,000 compounds, 0.078% hits. MBP-C-LANA/FAM-LBS DNA binding, fluorescence polarization. inhibition, % at 9 µM;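 active means highest replicate inhibition at or above 60% at 9 µM, even if other replicates fall short; inactive means all replicates below 60% inhibition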
MEX-5 binding = C. elegans MEX-5 TCR-2 RNA binding activity | activity score (negative = inhibition of binding), % at 10 µM | 300,000 compounds, 0.38% hits | MEX-5/FITC-TCR2 RNA binding, fluorescence polarization; stronger effect = lower value | AID 1832;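 active means inhibition past about -25% in most replicates, and total fluorescence under double the plate's negative control median, limit read from the data; inconclusive means replicates evenly split on the limit, or fluorescence at least double controls; inactive means too little inhibition in most replicates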
Target sequence (Q9XUB2 whole entry, looked up): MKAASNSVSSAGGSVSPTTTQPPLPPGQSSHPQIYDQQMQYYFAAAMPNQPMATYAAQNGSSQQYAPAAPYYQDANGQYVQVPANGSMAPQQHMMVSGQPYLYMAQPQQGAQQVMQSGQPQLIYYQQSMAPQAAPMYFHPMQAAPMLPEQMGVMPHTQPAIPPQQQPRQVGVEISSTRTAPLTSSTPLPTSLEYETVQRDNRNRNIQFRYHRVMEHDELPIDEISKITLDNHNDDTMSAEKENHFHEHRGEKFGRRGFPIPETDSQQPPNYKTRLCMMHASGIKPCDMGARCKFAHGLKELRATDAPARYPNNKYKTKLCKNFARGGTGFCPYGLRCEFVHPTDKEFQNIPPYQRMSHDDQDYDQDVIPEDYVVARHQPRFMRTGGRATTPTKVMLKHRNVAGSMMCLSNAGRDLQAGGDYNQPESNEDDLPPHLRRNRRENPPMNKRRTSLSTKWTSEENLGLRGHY
Bcl-xL primary = inhibitors of human Bcl-xL. Q07817. GST-Bcl-xL / FITC-Bim BH3 peptide fluorescence polarization. inhibition, % at 10.9 µM. 320,000 compounds, 0.7% hits. AID 2129;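 active means inhibition above the mean of all tested compounds plus 3 SD, cutoff set per campaign, cut at about 30% in these data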;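 further: inhibitors lower millipolarization by displacing the labeled peptide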
Keap1-Nrf2 PPI = Keap1-Nrf2 (human) interaction inhibition; AID 504523; 340,000 compounds, 0.15% hits; Keap1 Kelch-Nrf2 peptide fluorescence polarization, 1536-well; Q14145; inhibition, % at 9.4 µM; in the data active means inhibition above about 12%; inconclusive means no clear call, values can overlap the other calls; inactive means below about 7.3%;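 further: human Keap1 Kelch domain with fluorescein labeled Nrf2 9mer peptide probe; higher means more block of Keap1 binding to Nrf2 peptide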
GLD-1 TGE inh = GLD-1-TGE RNA interaction inhibition (C. elegans); 320,000 compounds, 0.44% hits; inhibition, % at 5.96 µM; Q17339; AID 2280; purified GLD-1 + fluorescein TGE RNA, fluorescence polarization;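 active means percent inhibition above a per-plate cutoff, the plate mean of test compounds plus 3 SD, cut at about 30% in these data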
Hits are given with their value; - = inactive; ? = inconclusive; . = no result given; + = active, no number.

SMILES	E coli Lon inh	LANA DNA inh	MEX-5 binding	Bcl-xL primary	Keap1-Nrf2 PPI	GLD-1 TGE inh
O=C(NC(=S)Nc1ccc(S(=O)(=O)Nc2ncccn2)cc1)c1ccc(Br)cc1	-	-	-	-	-	-
Cc1ccccc1N1CCN(C(=O)c2cc(C3CC3)nn2-c2ccccc2)CC1	-	-	.	-	-	-
CC1=C(C#N)C(=O)NC(=O)/C1=C/c1ccc(-c2ccc(S(N)(=O)=O)cc2)o1	-	-	-33	-	-	-
COc1cc(F)ccc1-c1cc(C(=O)Nc2cc(OC)c(OC)c(OC)c2)[nH]n1	-	.	.	.	.	.
COc1cc2sc3cc(NCC[C@@H]4CCCN4C)ccc3c(=O)c2cc1OC	-	-	.	.	-	-
CC(C)(C)OC(=O)NCCCC1=CC2=CC(=O)C(C)(OC(=O)C3CCCC3)C(=O)C2=CO1 (stereo not given)	.	.	-	65	.	79
O=C(c1ccc2nc(-c3ccco3)c(-c3ccco3)nc2c1)N1CCN(c2ncccn2)CC1	-	-	-	38.4	-	-
COC(=O)CCC(=O)OC1(C)C(=O)C=C2C=C(C3CC3)N(C3CC3)C=C2C1=O (stereo not given)	-	-	-	-	-	-
O=C(NCCO)Nc1ccc2nc(-c3ccco3)c(-c3ccco3)nc2c1	.	.	.	135.7	.	77.9
Cc1ccc(N=Cc2nc(-c3ccc(C)cc3)oc2O)cc1	-	-	-42	.	-	.
COC(=O)C1=C(O)/C(=C\c2ccc(CNS(=O)(=O)c3ccccc3)o2)N=C1C	-	-	-	45	-	-
O=C(Nc1ccc2c(c1)nc1n2CCN(C2CCCCC2)C1)NC1CCCCC1	.	.	-	57.1	.	-
O=C(N/N=C/c1ccc(-c2cccc([N+](=O)[O-])c2)o1)c1ccc([N+](=O)[O-])cc1	-	-	-35	-	-	-
COc1ccc(OC)c(NC(=O)CN2C(=O)C(C)N(c3ccc(C)cc3)C2=O)c1 (stereo not given)	-	-	.	-	-	-
CCN(CC)CCn1c(=O)n(-c2ccc(Cl)cc2)c(=O)c2c3c(sc21)CN(C)CC3	-	-	-	35	-	-
Cc1noc(C)c1NC(=O)N(C)C[C@H]1Oc2c(NC(=O)Nc3ccc4c(c3)OCO4)cccc2C(=O)N([C@H](C)CO)C[C@@H]1C	-	-	.	.	-	-
Nc1nccnc1C(=O)OCC(=O)NCCc1ccc(S(N)(=O)=O)cc1	-	-	-	35	-	-
O=C(NCc1ccccc1)c1ccc2nc(-c3ccco3)c(-c3ccco3)nc2c1	-	-	-	46.1	-	-
Cn1c(=O)c2c(C(=O)O)cc(-c3ccccc3)nc2n(Cc2ccccc2)c1=O	-	-	-	38	-	-
COc1ccc(C(=O)N/C(=C\c2ccccc2)C(=O)NCc2cccnc2)cc1	-	-	-	-	-	-
CCn1c2ccccc2c(=O)c2ccccc21	-	-	-28	-	-	-
OC1c2cc(Cl)ccc2-c2c(Cl)cc(Cl)cc21 (stereo not given)	-	-	.	.	-	.
COc1cccc(C(=O)N(c2ccc(OC)cc2OC)C2C=CS(=O)(=O)C2)c1 (stereo not given)	-	-	-	61	-	-
COc1ccc2c(c1)SCCC2=O	-	-	-	-	-	-
O=C(O[C@@H]1OC2COC(=O)c3cc(O)c(O)c(O)c3-c3c(cc(O)c(O)c3O)C(=O)O[C@@H]([C@H]1O)[C@@H]2O)c1cc(O)c(O)c(O)c1	33	121	-67	62	.	-
SMILES	E coli Lon inh	LANA DNA inh	MEX-5 binding	Bcl-xL primary	Keap1-Nrf2 PPI	GLD-1 TGE inh
CCOC(=O)C1CCCN(C(=O)c2cc(F)cc(F)c2)CC1 (stereo not given)	-	.	.	.	.	.
C[C@@H]1Cc2c(O)c(O)cc(O)c2C(=O)O1	-	-	-45	-	-	-
S=c1[nH]nc(-c2ccc(Cl)cc2Cl)n1-c1ccc(Cl)cc1	-	-	-	-	-	-
CCCCC1=CC2=CC(=O)C(C)(OC(=O)c3ccc(Cl)nc3)C(=O)C2=CO1 (stereo not given)	.	.	-29	52	.	68
O=c1[nH][nH]c2c(N=Cc3ccccc3O)ccc(F)c12	25	87	.	.	-	.
O=C(NCCO)Nc1ccc2nsnc2c1	-	-	-	-	-	-
O=C(CC1C(=O)NCCN1C(=O)Nc1ccc(F)cc1)Nc1ccc(F)cc1 (stereo not given)	-	-	-	-	-	-
CCCC1c2ccc(C)n2CCN1C(=O)Nc1ccc(F)cc1 (stereo not given)	-	-	-	46	-	-
O=C1NN=C(c2ccccc2)C1Cc1ccccc1 (stereo not given)	-	-	.	.	-	.
O=C(COC(=O)c1ccc([N+](=O)[O-])s1)Nc1ccc(Cl)cn1	-	-	-	-	-	-
Cc1c(NC(=O)C(C)Oc2ccc(Br)cc2Cl)c(=O)n(-c2ccccc2)n1C (stereo not given)	-	-	-	-	-	-
COc1cc(/C=C2\S/C(=N/S(=O)(=O)c3ccccc3)NC2=O)c([N+](=O)[O-])cc1OC	-	-	-	37	-	-
CCOc1ccccc1CNC(=O)CCC(=O)N1Cc2ccccc2Oc2ncccc21	-	-	-	-	-	-
CCCCOc1ccc(S(=O)(=O)NC(=O)C2(C)CCN2C(=O)Cc2cccs2)cc1 (stereo not given)	-	.	.	.	.	.
CCOC(=O)c1cc(-c2ccccc2)n(Cc2cc(CC)no2)n1	-	-	-	-	-	-
CC1(c2ccc3c(c2)OCCO3)NC(=O)N(CC(=O)Nc2ccccc2SCC#N)C1=O (stereo not given)	-	-	.	-	-	-
O=C1c2ccccc2S(=O)(=O)c2cc(N3CCc4ccccc4C3)ccc21	.	.	-	39	.	-
COc1ccccc1N(C)S(=O)(=O)c1ccc(C(=O)N2CCCc3ccccc32)cc1	-	-	-	-	-	-
CCOC(=O)c1ccc(S(=O)(=O)Nc2cc(S(=O)(=O)Nc3ccc(OC)cc3)ccc2O)cc1	-	-	.	.	?	-
COc1ccc(-c2cc(C(=O)NCC3CCCO3)on2)cc1OC (stereo not given)	-	-	-	34	-	-
O=C(C[n+]1cc(Br)cc(Br)c1)c1ccc(Cl)cc1	-	-	-	-	-	-
COc1ccc(CCC(=O)NNC(=O)c2ccc(OC)cc2)cc1	-	-	-	-	-	-
CCN(CC)S(=O)(=O)c1cccc(C(=O)N/N=C2\CC(=O)CC(C)(C)C2)c1	-	-	-	-	-	53
Cc1cc(C)nc(NC(=O)c2c(Cl)cccc2Cl)n1	-	84.8	-	-	-	-
COc1ccccc1/C=C/C=C1\Oc2c(ccc(O)c2CN2CCN(CCO)CC2)C1=O	-	-	?	40	-	-
COc1cccc(C(=O)NCC2CCN(c3ccc(S(=O)(=O)N4CCOCC4)cc3)CC2)c1	-	-	-30	-	-	-
CS(=O)(=O)Nc1nc2n(n1)C(c1ccccc1)C=C(c1ccc(Br)cc1)N2 (stereo not given)	99.3	73.8	-68.8	156.8	35.4	157.4

Compound activity deposited in PubChem by several laboratories.
